Some of the results follow. Unmarked numbers belong to inactive results.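 How the source made its calls: active means at least twofold enzyme activation in any of six single-dose repeats, which the averaged readout prints as negative percent; inactive means the rest.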
Target: Intestinal-type alkaline phosphatase (Homo sapiens) (UniProt P09923)
Experiment: enhancement of intestinal alkaline phosphatase activity – biochemical, luminescence, single concentration, uHTS hits, confirmation (AID 434926)
Conditions: purified IAP, CDP-Star luminescence, 30 min; at 8.3 µM; hits give low values

Chain of Intestinal-type alkaline phosphatase (Homo sapiens) (P09923 whole entry, looked up): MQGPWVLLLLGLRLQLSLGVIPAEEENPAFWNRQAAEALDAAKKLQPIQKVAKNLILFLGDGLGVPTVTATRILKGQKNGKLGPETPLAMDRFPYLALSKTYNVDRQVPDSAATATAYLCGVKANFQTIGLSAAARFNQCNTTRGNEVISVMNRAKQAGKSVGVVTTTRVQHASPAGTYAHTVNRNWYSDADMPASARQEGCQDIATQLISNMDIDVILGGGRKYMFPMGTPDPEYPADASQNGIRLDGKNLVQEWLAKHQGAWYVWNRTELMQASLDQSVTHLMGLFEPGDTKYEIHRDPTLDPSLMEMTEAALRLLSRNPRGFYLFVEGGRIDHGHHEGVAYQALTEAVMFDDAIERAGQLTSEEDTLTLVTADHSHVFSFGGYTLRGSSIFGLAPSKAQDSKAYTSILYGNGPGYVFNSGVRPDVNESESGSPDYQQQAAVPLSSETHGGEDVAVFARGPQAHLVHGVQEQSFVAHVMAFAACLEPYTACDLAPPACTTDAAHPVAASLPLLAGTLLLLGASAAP

Compound | activation (%Activity, negative = activation)
COc1ccccc1N=Nc1c(O)[nH]c(=S)[nH]c1=O | 4.66%
CN(c1ccccc1)c1ccc([N+](=O)[O-])c2nonc12 | -1.35%

Source: PubChem BioAssay AID434926 (Sanford-Burnham Center for Chemical Genomics, 2010)
